Assay results: PubChem BioAssay

The molecules below were run on Sam68 (KHDRBS1) (assay: compounds binding KHDRBS1 protein – biochemical, small-molecule microarray, 635 nm fluorescence, primary screen (AID 1125;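 note: score merges 667 nm channel intensity with signal to noise over triplicate slides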)). Details: higher = more signal.
Work on `C=C(COC)/C(=C/C[C@H](OC(C)=O)c1ccc(CO)o1)c1cc(C(=O)OC)ccc1OC` yielded a composite z-score of 0.322.
With `O=C(NCCN1CCOCC1)C1N=C(c2ccc(OCCCO)cc2)N(c2ccccc2)O1` (stereo not given) the composite z-score was 1.3.
`COCCOC(=O)N1C(=O)[C@@]2(c3cc(C#CCCO)ccc31)[C@H](C(=O)N1CCCCCCC1)[C@H]1C(=O)O[C@H](c3ccccc3)[C@H](c3ccccc3)N1[C@@H]2c1ccc(OCCO)cc1` gave a composite z-score of 1.3.
Work on `COc1cc(Br)cc(C(O)C2C=CC3C(=O)N(C)C(=O)C3N2N2CCCCC2)c1OC` (stereo not given) yielded a composite z-score of -0.309.
In the case of `C=C(C)[C@@H]1CC=C(C(O)C2C=CC3C(=O)N(C)C(=O)C3N2Nc2ccccc2)CC1` (stereo not given in full), the composite z-score is reported as 0.838.
In the case of `O=C(N1CCCCC1)[C@]1(Cc2ccccc2)N=C(c2ccc(OCCCO)cc2)O[C@@H]1c1ccccc1`, the composite z-score is reported as 1.18.
Work on `CC(C)c1ccc(NN2C(C(O)c3ccc(B(O)O)cc3)C=CC3C(=O)N(c4ccccc4)C(=O)C32)cc1` (stereo not given) yielded a composite z-score of 1.26.
Work on `C=CCNC(=O)[C@@H]1[C@H]2C(=O)O[C@H](c3ccccc3)[C@H](c3ccccc3)N2[C@H](c2ccccc2OCCO)[C@@]12C(=O)N(C(=O)OCCOC)c1ccccc12` yielded a composite z-score of 1.31.
Work on `CC(C)C(O)C1C=CC2C(=O)N(c3ccccc3)C(=O)C2N1Nc1ccc([N+](=O)[O-])cc1` (stereo not given) yielded a composite z-score of 1.13.
`COC(=O)[C@@]1(Cc2ccc(OC)cc2)[C@@H]2C(=CC(=O)[C@H]2CC(=O)C(=O)N2CCCC2)CN1C(=O)c1ccccc1` was tested, and the composite z-score was -0.685.
`COC(=O)[C@@]1(Cc2ccc(OC)cc2)[C@H]2c3cc(C(=O)N(C)C)n(Cc4ccc(S(C)(=O)=O)cc4)c3C[C@H]2CN1C(=O)c1ccccc1` showed a composite z-score of 0.549.
With `COCCOC(=O)N1C(=O)[C@@]2(c3cc(C#CC4(O)CCCCCC4)ccc31)[C@H](c1ccc(OCCO)cc1)N1[C@H](c3ccccc3)[C@H](c3ccccc3)OC(=O)[C@H]1[C@@H]2C(=O)N1CCN(c2ncccn2)CC1` the composite z-score was 1.3.
In the case of `COc1ccc(C#Cc2ccc3c(c2)[C@]2(C(=O)N3)[C@H](C(=O)Nc3nc4ccccc4s3)[C@H]3C(=O)O[C@H](c4ccccc4)[C@H](c4ccccc4)N3[C@@H]2c2ccc(O)cc2)cc1`, the composite z-score is reported as 1.31.
For `OCCCC1=CC(c2cccs2)N(Cc2cc3c(cc2Br)OCO3)CC1` (stereo not given), the composite z-score was 0.242.
With `CCN(CC)c1ccc(N2CC=CC34O[C@@H]5C=CCCOC(=O)C5[C@H]3C(=O)N(CCCCCCO)[C@@H]4C2=O)cc1` (stereo not given in full) the composite z-score was 0.114.
With `CCCCCN1CC=CC23O[C@@H]4/C=C\CCC(C)OC(=O)C4[C@H]2C(=O)N(C(C)CO)[C@@H]3C1=O` (stereo not given in full) the composite z-score was 0.579.
With `CC(C)OC(=O)C=C1C[C@@H](c2ccccn2)O[C@@H](c2ccccn2)O1` the composite z-score was 0.216.
`C=CCOC(=O)[C@H]1[C@@H]2C(=O)O[C@@H](c3ccccc3)[C@@H](c3ccccc3)N2[C@@H](c2ccc(OCCOC(=O)[C@@H]3C[C@@H]4C(=O)N[C@@H](CCCCNC(C)=O)C(=O)N4[C@@H]3c3ccc(O)cc3)cc2)[C@]12C(=O)Nc1ccccc12` was tested, and the composite z-score was 1.3.
For `Cc1nc2cc(Br)ccc2c(=O)o1`, the composite z-score was 0.384.
`C=CCOC(=O)[C@H]1[C@@H]2C(=O)O[C@@H](c3ccccc3)[C@@H](c3ccccc3)N2[C@@H](c2ccc(OCCOC(=O)[C@H]3C[C@H]4C(=O)N[C@@H](CCCCNC(C)=O)C(=O)N4[C@H]3c3ccc(O)cc3)cc2)[C@]12C(=O)Nc1ccc(I)cc12` was tested, and the composite z-score was 1.22.
`C=C[C@@H](COC(=O)OC(C)(C)C)N(Cc1ccc(OC)cc1)S(=O)(=O)c1ccc(Br)cc1` showed a composite z-score of 0.828.
`COc1ccc([Si](C)(C)[C@H]2[C@H](CCO)O[C@@]3(C(=O)N(Cc4ccc(N(C=O)c5ccccc5)cc4)c4ccccc43)[C@@H]2C)cc1` was tested, and the composite z-score was -0.852.
With `COCCOC(=O)N1C(=O)[C@@]2(c3cc(C#Cc4ccc(OC)cc4)ccc31)[C@H](c1ccc(OCCO)cc1)N1[C@H](c3ccccc3)[C@H](c3ccccc3)OC(=O)[C@H]1[C@@H]2C(=O)N1CCN(c2ncccn2)CC1` the composite z-score was 1.33.
`COc1ccc(C#Cc2ccc3c(c2)[C@]2(C(=O)N3)[C@H](c3ccccc3OCCO)N3[C@H](c4ccccc4)[C@H](c4ccccc4)OC(=O)[C@H]3[C@@H]2C(=O)Nc2nc3ccccc3s2)cc1` gave a composite z-score of 1.31.
For `CCCC[C@@H]1C[C@H]1[C@@H](NC(=O)C(C)(C)C)c1ccc(C(F)(F)F)cc1`, the composite z-score was -0.305.
`COC(=O)C(CC#Cc1ccc2c(c1)[C@]1(C(=O)N2)[C@H](c2ccc(OCCO)cc2)N2[C@H](c3ccccc3)[C@H](c3ccccc3)OC(=O)[C@H]2[C@@H]1C(=O)Nc1nc2ccccc2s1)C(=O)OC` gave a composite z-score of 1.31.
With `COc1ccc(CCNC(=O)[C@@]2(Sc3ccc(C)cc3)CC(=O)N(C(C)C)[C@@H]2c2ccc(CO)cc2I)cc1` the composite z-score was 0.0063.
`COC(=O)[C@@]1(Cc2ccc(F)cc2)[C@H]2c3cc(C(=O)N4CCCC4)n(Cc4ccc(S(C)(=O)=O)cc4)c3C[C@H]2CN1C(=O)c1ccccc1` was tested, and the composite z-score was 0.995.
Work on `O=C1c2ccccc2[C@](Cc2ccccc2I)(C(=O)NCCN2CCOCC2)[C@H](c2ccc(CO)cc2)N1C1CCCCC1` yielded a composite z-score of 1.31.
`COC(=O)[C@@]1(CCS(=O)(=O)c2ccccc2)N=C(c2ccc(OCCCO)cc2)O[C@H]1c1ccccc1CN=[N+]=[N-]` was tested, and the composite z-score was 1.34.
`COCCOC(=O)N1C(=O)[C@@]2(c3cc(C#CCNC(N)=O)ccc31)[C@H](C(=O)Nc1nc3ccccc3s1)[C@H]1C(=O)O[C@H](c3ccccc3)[C@H](c3ccccc3)N1[C@@H]2c1ccc(OCCO)cc1` was tested, and the composite z-score was 1.1.
With `CC(C)NC(=O)[C@@H]1c2ccccc2C(=O)N(C2Cc3ccccc3C2)[C@H]1c1ccc(CO)cc1` the composite z-score was 0.983.
`CC(C)=CCCC(C)=CC(O)C1C=CC2C(=O)N(C)C(=O)C2N1Nc1ccccc1` (stereo not given) gave a composite z-score of 1.3.
Work on `[N-]=[N+]=NCc1ccccc1C[C@]1(C(=O)N2CCCCC2)N=C(c2ccc(OCCCO)cc2)O[C@H]1c1ccccc1N=[N+]=[N-]` yielded a composite z-score of 1.33.
Work on `CCOC(=O)C[C@H]1[C@H](OC(=O)c2ccc(C(=O)c3ccccc3)cc2)[C@@H](NC(=O)CC(C)C)c2cc(OCCCO)ccc2N1C(=O)c1ccc2ccccc2n1` yielded a composite z-score of 1.29.
